The list is not random: actives were taken first. Their share in the collection is about 2.1%.
TDP43 rescue = inhibitors of TDP-43 toxicity in yeast; TDP-43 expressing yeast growth rescue, BacTiter-Glo, 24 h; Potency, µM (titrated, usually from 46.1 µM), usual class: activators; 410,000 tested, 1.8% active; also: nearly all actives have a fitted effect of over 50% in size
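Growth rescue of TDP-43-toxic yeast measured as ATP luminescence (BacTiter-Glo). Cells grown to mid-log in raffinose, induced in galactose at OD600=0.02, exposed to compound 24 hr at 30 deg C.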
aSyn yeast inh = rescues yeast growth from alpha-synuclein toxicity | 370,000 tested, 0.14% active | Potency, µM (titrated, usually from 46.1 µM), hits mostly activators | Yeast expressing alpha-synuclein, growth rescue, BacTiter-Glo, 24 h; also: nearly all actives have a fitted effect of over 65% in size
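Galactose-induced alpha-syn yeast (OD600=0.02, raffinose-pregrown) + pinned cpd, 24 hr, 30 deg C; growth by BacTiter-Glo luminescence. Growth restoration scores as activation.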
Abeta rescue = A-beta toxicity reversal in yeast. yeast expressing A-beta42, growth rescue, OD600, 48 h; response scale: 0% DMSO, 100% iron-clioquinol control. 410,000 tested, 0.063% active. Potency, µM (highest dose often 46.1 µM), hits mostly activators; also: nearly all actives have a fitted effect of over 55% in size
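Yeast A-beta toxicity model in growth medium with pinned compounds, 48 h at 30 C; growth read as absorbance at 600 nm. Normalized to FeCl3/clioquinol equimolar mix (positive) and DMSO (negative).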
FUS suppressor = FUS proteinopathy suppression in yeast | S. cerevisiae FUS-expressing, growth rescue, OD600, 24 h | Potency, µM (series often up to 76.6 µM), hits mostly activators | 390,000 tested, 0.24% active; also: nearly all actives have a fitted effect of over 55% in size
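Absorbance at 600 nm, taken 24hr after compound addition, measured rescue of FUS-yeast growth at 30C. Induction used 2% galactose with seeding at OD 0.005. Controls: CP55940 from 92uM final, DMSO only.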
Of the large screens only hits and unclear results are named; the others gave an inactive call. Calls follow the shape of the dose curve; as a rule, active = well fitted curve in the direction sought with a large enough effect; inconclusive = small, poorly fitted or top-dose-only effect, or another doubt; inactive = no such curve, though single readings can be large; an effect the other way counts as inactive or inconclusive.

COc1ccc(/C=C2\C(=O)ON=C2c2ccccc2)cc1	TDP43 rescue inconclusive
O=C(COc1ccc(Cl)cc1)NNC(=O)c1ccccn1	TDP43 rescue 14.1µM, aSyn yeast inh inconclusive, Abeta rescue inconclusive
COc1ccc(-c2nc(CNS(=O)(=O)c3ccc(F)cc3)cs2)cc1	none (no result: aSyn yeast inh)
Cc1ccc(C2CCN(C(=S)Nc3cccc(C)c3)C2)cc1 (configuration not stated)	TDP43 rescue 22.4µM, Abeta rescue 12.6µM, FUS suppressor inconclusive
Cc1ccn2c(C=O)c(-c3ccc(F)cc3)c(C=O)c2c1	TDP43 rescue 20µM
CC(C)C[C@H]1CNC(=S)N1C[C@H]1CCCN1C[C@H](Cc1ccccc1)N1C[C@H](CC(C)C)N(CCc2ccccc2)C1=S	TDP43 rescue inconclusive, Abeta rescue inconclusive, FUS suppressor 25µM
Nn1c(SCC(=O)Nc2cccc3ccccc23)nnc1-c1n[nH]c2c1CCC2	none (no result: TDP43 rescue, aSyn yeast inh, Abeta rescue)
C=CCN1[C@H](C)COc2cc(F)ccc2S1(=O)=O	none (no result: TDP43 rescue, aSyn yeast inh, Abeta rescue)
COc1ccccc1NC(=O)CSc1nnc(-c2ccccc2C)o1	TDP43 rescue 20µM (no result: aSyn yeast inh)
Cc1ccc(Cc2c(-c3ccc(C)cc3)nc3c(C)cc(Br)cn23)cc1	none
CCn1c(/C=C/c2ccc(F)cc2)nc2ccccc2c1=O	TDP43 rescue 22.4µM
CN(C(=O)C1Cc2c(-c3ccc(Cl)cc3)ccnc2O1)c1ccccc1 (configuration not stated)	TDP43 rescue 22µM
COc1ccc(-c2sc3ccc(OC)cc3c2C#CCCO)cc1	TDP43 rescue 22µM, FUS suppressor inconclusive
O=C(C1CCCCC1)N1C[C@@H](n2cc(-c3ccc(F)cc3)nn2)[C@H](O)C[C@@H]1c1ccc(Cl)cc1	TDP43 rescue 22µM
C=CCn1c(C)cc(C(=O)CSc2nnc(Cc3ccccc3)o2)c1C	TDP43 rescue 2.51µM, Abeta rescue inconclusive
O=C(Cn1nc2ccccc2n1)N/N=C/c1cc([N+](=O)[O-])ccc1O	none
O=C(O)c1ccccc1N=Nc1ccc(O)cc1	none
Cc1cccc(N2CCN(C(=O)c3cnn(-c4ccccc4)c3C3CCN(C(=O)OC(C)(C)C)CC3)CC2)c1C	TDP43 rescue inconclusive (no result: aSyn yeast inh)
O=C(/C=C/c1ccc(Cl)cc1)Nc1ccccc1N1CCOCC1	none
COc1cc(/C=C/C(=O)c2ccc3c(c2)OCCO3)cc(OC)c1OC	TDP43 rescue inconclusive
C[C@@H]1Cc2[nH][nH]c(=O)c2[C@H](c2ccc(Cl)cc2)O1	none
COC(=O)c1ccc(N=Nc2ccccc2)cc1	TDP43 rescue 16µM
CC1=NNC(=O)C1CC(=O)N/N=C/C(Br)=C/c1ccccc1 (configuration not stated)	TDP43 rescue 14µM
COCCN(CC(=O)NC1CCCCC1)C(=O)/C=C/C(=O)c1ccc(OC)cc1O	TDP43 rescue 14.1µM
COc1ccc(CCCNC(=O)C2Cc3c(-c4ccccc4)ccnc3O2)cc1 (configuration not stated)	TDP43 rescue 32µM
COc1ccc(-c2csc(C(NC(C)=O)c3ccc(F)c(F)c3)n2)cn1 (configuration not stated)	TDP43 rescue 35µM
CC(C)COc1ccc(C(=O)Nc2onc3c2CCCC3)cc1	none (no result: aSyn yeast inh)
CCOC(=O)CSc1c(-c2cccs2)[nH]c2ccccc12	TDP43 rescue 16µM, Abeta rescue inconclusive
Brc1cccc(Nc2nc(-c3cccnc3)cs2)c1	TDP43 rescue 3.2µM
CC1CN(C(=O)CCC(=O)Nc2cc(F)ccc2F)c2ccccc2S1 (configuration not stated)	TDP43 rescue 11.2µM (no result: aSyn yeast inh)
COc1ccc(C(=O)Nc2cc(Cl)c(Br)cc2C(=O)O)cc1	none (no result: TDP43 rescue, aSyn yeast inh, Abeta rescue)
CN(C)c1ccc(/C=C/c2ccnc3ccccc23)c(N)c1	none (no result: TDP43 rescue, Abeta rescue, FUS suppressor)
CCC(C)(C)NC(=S)Nc1ccccc1C	Abeta rescue 13µM
CC(=O)Nc1ccc(-c2csc(Nc3cc(C)ccn3)n2)cc1	TDP43 rescue 16µM
O=C(N/N=C/c1cccnc1)c1cc(-c2ccccc2)nc2ccccc12	none
Cc1nc(Cl)sc1C(=O)Nc1cccc(C(F)(F)F)c1	none
Cc1ccc(Cc2c(-c3ccc(F)cc3)nc3c(C)cc(Br)cn23)cc1	TDP43 rescue 22µM
Cc1ccccc1NC(=O)CN(C)S(=O)(=O)c1cccc2nsnc12	none (no result: aSyn yeast inh)
O=C(CSc1ncnc2sc3c(c12)CCCC3)c1ccccc1	none
CN1C(=O)C2C3c4ccccc4C(c4ccccc43)[C@@H]2C1=O (some centres not stated)	none
COP(=O)(O)C[C@@H]1CCc2cc(C)cc([C@H](CC(C)C)NC(=O)OCc3ccccc3)c2O1	none (no result: TDP43 rescue, aSyn yeast inh, Abeta rescue)
COc1cccc(CNc2nc3cc(-c4ccccc4C)sc3c(=O)n2C)c1	TDP43 rescue 18µM, aSyn yeast inh inconclusive, FUS suppressor inconclusive
COc1ccc(CNS(=O)(=O)CC2NCCc3ccccc32)cc1 (configuration not stated)	none (no result: TDP43 rescue, aSyn yeast inh, Abeta rescue)
COc1ccc2ccccc2c1C=Nn1c(-c2n[nH]c3c2CCC3)n[nH]c1=S	none (no result: TDP43 rescue, aSyn yeast inh, Abeta rescue)
CCCC[C@H](CCCc1ccc(F)cc1)CCC(=O)N(c1ccccc1)c1ccccc1	none (no result: TDP43 rescue, aSyn yeast inh, Abeta rescue)
O=C1C2C3C=CC(C3)C2C(=O)N1CN(Cc1ccccc1)CN1C(=O)C2C3C=CC(C3)C2C1=O (configuration not stated)	TDP43 rescue 5.6µM
O=C(NNC1=C(C(=O)C(F)(F)F)CCC1)c1ccccc1O	none
CCOC(=O)c1c(C)nc(C(Cl)(Cl)Cl)nc1N	TDP43 rescue 11µM
COC(=O)c1cn(NC(=O)c2cnccn2)c(=O)c2ccccc12	TDP43 rescue inconclusive, aSyn yeast inh 22µM
O=c1[nH]c(=O)n(C(c2ccccc2)(c2ccccc2)c2ccccc2)cc1N(CCO)CCO	TDP43 rescue 20µM (no result: FUS suppressor)
Cc1cc(C)cc(N(CC(=O)NC2CCC(C)CC2)S(=O)(=O)c2ccccc2)c1 (configuration not stated)	none (no result: TDP43 rescue, aSyn yeast inh, Abeta rescue)
O=C(c1ccc(F)cc1)N1CCN(S(=O)(=O)c2ccc3c(c2)OCCO3)CC1	none
COc1ccc(NC(=O)C2Cc3c(-c4cccc(NC(C)=O)c4)ccnc3O2)cc1 (configuration not stated)	none
O=C(OC12CCCN(C1)/C(=C/c1cccc(Cl)c1)C2)c1ccno1 (configuration not stated)	none (no result: TDP43 rescue, aSyn yeast inh, Abeta rescue)
O=[N+]([O-])c1ccc(NN=Cc2ccccc2O)nc1	TDP43 rescue 22µM

Screening results from PubChem BioAssay.
